Experiment [1] is described as follows: qHTS for Inhibitors of the Functional Ribonucleoprotein Complex (vRNP) of Lassa (LASV) Arenavirus: LASV Primary Screen - GLuc reporter signal (AID 1347082; calls by dose curve; tested in HEK293 reporter line; further: nearly all actives have a fitted effect of over 60% in size; on activity change, negative = inhibition: series mostly up to about 57 µM).
The nature of experiment [2]: qHTS for Inhibitors of the Functional Ribonucleoprotein Complex (vRNP) of Lassa (LASV) Arenavirus: Viability assay - alamar blue signal for LASV Primary Screen (AID 1347083; calls by dose curve; tested in HEK293 reporter line; further: nearly all actives have a fitted effect of over 80% in size; on activity change, negative = reduced viability: series mostly up to about 57 µM).
Experiment [3] is described as follows: qHTS for Inhibitors of the Functional Ribonucleoprotein Complex (vRNP) of Lymphocytic Choriomeningitis Arenaviruses (LCMV): Viability assay - alamar blue signal for LCMV Primary Screen (AID 1347085; calls by dose curve; tested in HEK293 reporter line; further: nearly all actives have a fitted effect of over 80% in size; on activity change, negative = lower viability: series mostly up to about 57 µM).
In experiment [4] the target is Nucleoprotein (Lymphocytic choriomeningitis virus (strain Armstrong)) (UniProt P09992). Briefly: qHTS for Inhibitors of the Functional Ribonucleoprotein Complex (vRNP) of Lymphocytic Choriomeningitis Arenaviruses (LCMV): LCMV Primary Screen - GLuc reporter signal (AID 1347086). Further: nearly all actives have a fitted effect of over 70% in size. On activity change, negative = inhibition: series mostly up to about 57 µM.

Results filed as inconclusive are left out. A number with no mark means an inactive call. Calls of active or inactive are those of the source. Unless noted, the call rests on the fitted dose curve.
On the % scale 0 is the no-effect control and ±100 the full control effect; potency means the concentration at half of the fitted maximal effect.

Sequence of Nucleoprotein (Lymphocytic choriomeningitis virus (strain Armstrong)) (P09992 whole entry, looked up): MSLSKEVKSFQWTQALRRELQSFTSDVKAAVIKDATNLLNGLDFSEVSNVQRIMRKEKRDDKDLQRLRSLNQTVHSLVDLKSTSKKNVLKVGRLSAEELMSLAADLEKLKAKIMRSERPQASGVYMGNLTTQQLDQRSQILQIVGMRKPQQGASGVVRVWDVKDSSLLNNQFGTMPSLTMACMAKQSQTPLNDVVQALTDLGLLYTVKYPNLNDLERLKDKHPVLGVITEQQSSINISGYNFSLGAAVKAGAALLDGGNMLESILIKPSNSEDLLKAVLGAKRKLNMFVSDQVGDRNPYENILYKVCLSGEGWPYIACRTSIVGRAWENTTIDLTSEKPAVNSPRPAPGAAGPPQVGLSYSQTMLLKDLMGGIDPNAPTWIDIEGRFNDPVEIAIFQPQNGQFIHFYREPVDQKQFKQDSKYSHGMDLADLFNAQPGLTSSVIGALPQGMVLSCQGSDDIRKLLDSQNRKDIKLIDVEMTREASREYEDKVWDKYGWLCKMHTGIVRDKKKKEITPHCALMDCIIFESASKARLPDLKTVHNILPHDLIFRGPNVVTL

Regarding `C[C@H]1O[C@@H](O[C@H]2CC[C@@]3(C)C(CC[C@]4(C)C3C=C[C@]35OC[C@@]6(CCC(C)(C)C[C@H]63)[C@@H](O)C[C@]54C)[C@]2(C)CO)[C@H](O)[C@@H](O[C@@H]2O[C@H](CO)[C@@H](O)[C@H](O)[C@H]2O)[C@H]1O` (stereo not given in full), the Potency result in experiment [1], in experiment [2], in experiment [3] and in experiment [4] was “inactive” throughout.
As for `CC(C)COC(=O)c1ccccc1`, the Potency result in experiment [1], in experiment [2], in experiment [3] and in experiment [4] was “inactive” in each case.
As to `COc1ccc2ccc(=O)oc2c1CC(=O)C(C)C`, the Potency result in experiment [1], in experiment [2], in experiment [3] and in experiment [4] was “inactive” each time.
As to `O=C1C=C(C2OC(CO)C(O)C2O)C(=O)N1` (stereo not given), the Potency entry in experiment [1], in experiment [2], in experiment [3] and in experiment [4] was “inactive” throughout.
As for `CS[C@H]1SC[C@@H]2C(=O)N(C)[C@H](C(C)C)C(=O)OC[C@H](NC(=O)c3cnc4ccccc4n3)C(=O)N[C@H](C)C(=O)N(C)[C@@H]1C(=O)N(C)[C@H](C(C)C)C(=O)OC[C@H](NC(=O)c1cnc3ccccc3n1)C(=O)N[C@H](C)C(=O)N2C`, the Potency was 61.1 nM (active) in experiment [1], 10.9 nM (active) in experiment [2], 6.1 nM (active) in experiment [3] and 17.2 nM (active) in experiment [4].
With `COC(=O)c1cc(=O)cc(C(=O)OC)o1`, the Potency entry in experiment [1], in experiment [2], in experiment [3] and in experiment [4] was “inactive” each time.
Regarding `O=C(O)c1cc(N(Cc2ccccc2O)Cc2ccccc2O)ccc1O`, the Potency entry in experiment [1], in experiment [2], in experiment [3] and in experiment [4] was “inactive” throughout.
`O=C1NC2C(=CC(O)C(O)C2O)c2cc3c(c(O)c21)OCO3` (stereo not given): the Potency result in experiment [1], in experiment [2], in experiment [3] and in experiment [4] was “inactive” throughout.
Turning to `CO[C@H]1C[C@H](O[C@H]2[C@H](C)O[C@@H](O[C@@H]3/C(C)=C/C[C@@H]4C[C@@H](C[C@]5(C=C[C@H](C)[C@@H](C6CCCCC6)O5)O4)OC(=O)[C@@H]4C=C(C)[C@@H](O)[C@H]5OC/C(=C\C=C\[C@@H]3C)[C@]54O)C[C@@H]2OC)O[C@@H](C)[C@@H]1O`, the Potency result in experiment [1], in experiment [2], in experiment [3] and in experiment [4] was “inactive” each time.
In the case of `CCC[C@H]1C[C@H](C(=O)N[C@@H]([C@@H]2O[C@@H](SC)[C@@H](O)[C@@H](O)[C@@H]2O)[C@H](C)Cl)N(C)C1`, the Potency result in experiment [1], in experiment [2], in experiment [3] and in experiment [4] was “inactive” each time.
`CC1(C)Oc2ccc3ccc(=O)oc3c2C[C@H]1O[C@@H]1O[C@H](CO)[C@@H](O)[C@H](O)[C@H]1O`: the Potency result in experiment [1], in experiment [2], in experiment [3] and in experiment [4] was “inactive” throughout.
As for `O=C1CCCCCCCCCCCCCC1`, the Potency entry in experiment [1], in experiment [2], in experiment [3] and in experiment [4] was “inactive” each time.
Regarding `Cc1cnc(C)c(C)n1`, the Potency result in experiment [1], in experiment [2], in experiment [3] and in experiment [4] was “inactive” throughout.
As for `CC1(C)C[C@H](O)[C@]2(CO)[C@H](O)C[C@]3(C)C(=CCC4[C@@]5(C)CC[C@H](O)C(C)(C)C5CC[C@]43C)[C@@H]2C1` (stereo not given in full), the Potency result in experiment [1], in experiment [2], in experiment [3] and in experiment [4] was “inactive” in each case.
As to `CN1CCc2cc3c(cc2C1)OCO3`, the Potency result in experiment [1], in experiment [2], in experiment [3] and in experiment [4] was “inactive” in each case.
For `CCC(=O)Nc1ccccc1`, the Potency result in experiment [1], in experiment [2], in experiment [3] and in experiment [4] was “inactive” throughout.
Turning to `COc1c2ccoc2c(OC[C@@H](O)C(C)(C)O)c2oc(=O)ccc12`, the Potency entry in experiment [1], in experiment [2], in experiment [3] and in experiment [4] was “inactive” in each case.
Regarding `COc1ccc(-c2coc3cc(O)cc(O)c3c2=O)cc1OC`, the Potency entry in experiment [1], in experiment [2], in experiment [3] and in experiment [4] was “inactive” throughout.
Turning to `CC1=CC23C(=O)C(C=C(CO)[C@@H](O)[C@]2(O)[C@H]1O)[C@H]1[C@@H](C[C@H]3C)C1(C)C` (stereo not given in full), the Potency entry in experiment [1], in experiment [2], in experiment [3] and in experiment [4] was “inactive” each time.
For the compound `C[C@H]1O[C@H](O[C@H]2[C@H](O)[C@@H](O)[C@@H](O[C@H]3[C@H](O)[C@@H](O)C(O)O[C@H]3CO)O[C@H]2CO)[C@H](O)[C@@H](O)[C@H]1N[C@H]1C=C(CO)[C@@H](O)[C@H](O)[C@@H]1O` (stereo not given in full), the Potency entry in experiment [1], in experiment [2], in experiment [3] and in experiment [4] was “inactive” in each case.
As to `O=c1ccn([C@H]2C[C@H](O)[C@@H](CO)O2)c(=O)[nH]1`, the Potency entry in experiment [1], in experiment [2], in experiment [3] and in experiment [4] was “inactive” throughout.
On to `NC(=O)[C@H]1CCCN1C(=O)[C@H](Cc1cnc[nH]1)NC(=O)[C@@H]1CCC(=O)N1`, for which the figures for the activity change, negative = inhibition in experiment [1] and in experiment [4] were 10.2% [at 5.82 µM] and -2.24% [at 5.82 µM], respectively. In experiment [2], the activity change, negative = reduced viability is 6.52% [at 5.82 µM]. Besides, in experiment [3], the activity change, negative = lower viability was -0.247% [at 5.82 µM].
With `O=C(CCCO)CCCCCCCCC[C@H]1N[C@H](CO)[C@@H](O)[C@@H]1O`, the Potency entry in experiment [1], in experiment [2], in experiment [3] and in experiment [4] was “inactive” throughout.
Regarding `COc1ccc2c(=O)c(-c3ccccc3)c(C)oc2c1`, the Potency result in experiment [1], in experiment [2], in experiment [3] and in experiment [4] was “inactive” each time.
For `COc1cc2c(cc1O)C(Cc1ccc(O)cc1)[N+](C)(C)CC2` (stereo not given), the Potency result in experiment [1], in experiment [2], in experiment [3] and in experiment [4] was “inactive” in each case.
As for `COc1cc2oc(=O)c3c4c(cc5ccc(c1CCN(C)C)c2c53)OCO4`, the Potency result in experiment [1], in experiment [2], in experiment [3] and in experiment [4] was “inactive” throughout.
In the case of `COc1cc2c(cc1OC)-c1cc3ccc4c(c3c[n+]1CC2)OCO4`, the Potency result in experiment [1], in experiment [2], in experiment [3] and in experiment [4] was “inactive” in each case.
Regarding `Cc1cc(=O)c2c(O)c(O)ccc2o1`, the Potency result in experiment [1], in experiment [2], in experiment [3] and in experiment [4] was “inactive” each time.
With `Cc1cc(=O)c2c(O)c3c(O)cc(O)c4c5c(O)cc(O)c6c(O)c7c(=O)cc(C)c8c1c2c(c34)c(c65)c78`, the Potency result in experiment [1], in experiment [2], in experiment [3] and in experiment [4] was “inactive” each time.
Consider `CCCCCCCCCCCCCCCCC`, for which the Potency entry in experiment [1], in experiment [2], in experiment [3] and in experiment [4] was “inactive” throughout.
